This note sets out measurements from the supplement of paper PMC11417369.

The full ranking holds about 25,000 sequences; the median of “ln(normalized median fluorescence intensity)” is about 7.1, and the highest 2% start at about 10. What follows is part of a selection rich in the highest values, with near analogues and random picks from the rest.

The assay deals with PfSIP2 AP2 domain 1 (GST-tagged). Kind of assay: gcPBM binding intensity (ln(normalized median fluorescence intensity)); higher = stronger DNA binding. The procedure, abridged: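 The highest Masliner-normalised natural-log median intensity across replicate spots of either probe orientation is reported as binding intensity. GST-tagged P. falciparum DNA-binding domains expressed in E. coli were applied for 1 h to an Agilent 4 × 180k array of primer-extended double-stranded 36-bp intergenic genomic probes plus negative controls, and bound protein was detected with Alexa488 anti-GST antibody and scanned at 488 nm.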
As for “CATATATAAATATAAATATATATATATATATATATG [XGTACX_negctrl_site493]”, the “gcPBM binding intensity (ln)” value came to 7.56.
On to “TTGCACTCGTAAAAAGCACACATATAAAAACATTTA [CACACA_site7997]”, for which the “gcPBM binding intensity (ln)” value came out at 8.15.
As for “ATGAATAAATTAAAAATGCACACTTTGATGGGTACA [CACACA_site2157]”, the “gcPBM binding intensity (ln)” value turned out to be 7.46.
As for “AAAAAAACAACATGCACACGCACACCCAAAAAAAGC [CACACA_site72]”, the figure is 7.96; as for TTATATAGGCAGATGGTGCATCTATTTATAAGCAAC, 10.7.
As for “ATATATATTAATAGTTGTACTATTATAATATTACAA [XGTACX_site1213]”, the figure is 7.
With “TTTTTATTACATAATTAAAAAAAATAATAAAATAAA [XGTACX_negctrl_site249]” the figure was 6.8.
For “AAATGAATTTAACAATGTACACATATATTATAAATA [XGTACX_site1449]”, the “gcPBM binding intensity (ln)” value came out at 7.13.
As for “ACCTATGTATATTATACACACTCCAAACTATTATTT [CACACA_site1817]”, the figure is 7.19.
With “ATTATTTTTCTATGTGTGCACGTGTGGAATGTGTCT [GTGCAC_site9507]” the figure was 10.3; with “TATTAATTATAAGATGCATGTGCAAAAATATGTTCC [TGCATGCA_site51]”, 7.6; with “ATATAGTATTAATTTGCATGTCATGTATTAGGTCGA [TGCATGCA_site540]”, 6.73.
With “TTTTTTTTTTTTGGATGTACTTAATGAAAATGTTAC [XGTACX_site8980]”, the “gcPBM binding intensity (ln)” value was found to be 7.36.
As to “TATATAACCGAGTGCACACACAAAAAAAAAGTGAAC [CACACA_site6806]”, the “gcPBM binding intensity (ln)” value came out at 11.1.
TTTTTAATTTCAATGGTGCAGTAATAATATAATAGT: the “gcPBM binding intensity (ln)” value turned out to be 10.5.
As for “AAAAGGAACGGACACACACACATATATATATATATA [CACACA_site5894]”, the “gcPBM binding intensity (ln)” value was found to be 9.31.
As for “AATTTTTTTTTTTTTTTTTCTTTTGTAATAAACCAT [XGTACX_negctrl_site334]”, the figure is 6.92; as for “GAATATGAATATTTGCGTACTTATATAACTGTTCTA [XGTACX_site883]”, 6.83; as for “TTTTTATAATAAAAAAATATAACTATATTAAGCCAC [CACACA_negctrl_site555]”, 7.1.
As for “TATTAAATTATATAGACACACATTATGTATATATAT [CACACA_site345]”, the figure is 7.49.
As for “TATATATATTAGTGTGCACACTTTTTATTTTTATCC [CACACA_site8506]”, the figure is 8.6.
As for “TATATATTCATAAAGTGTACATGTTTATATATATAT [XGTACX_site7585]”, the “gcPBM binding intensity (ln)” value is 8.48.
Consider “ATAAAAGAATAAATAAAACACATATATATATATATA [XGTACX_negctrl_site31]”, for which the “gcPBM binding intensity (ln)” value stood at 9.43.
Turning to “AAGTATTATTTTTATGCATGTGAAGTGCAAAATAAA [TGCATGCA_site198]”, the “gcPBM binding intensity (ln)” value stood at 9.56.
As for “ACATATAAAATATATACACACATATAAATACATTAA [CACACA_site3867]”, the “gcPBM binding intensity (ln)” value stood at 7.06.
